In PubChem BioAssay (NCI) one finds growth data, which are given here for 14 molecules.

Holding throughout (experiment): NCI-60 one-dose screen, 48 h (100 = growth as untreated, 0 = no growth, -100 = all killed)
Common to all, as to settings: 10 µM

The test system of test [1] is HCT-15 colon.
For test [2], the system named is HT29 colon.
Test [3] concerns SNB-75 CNS.
Test [4] deals with SNB-19 CNS.
The subject of test [5] is U251 CNS.
The test system of test [6] is PC-3 prostate.
Test [7] relates to SK-MEL-5 melanoma.
The subject of test [8] is UACC-62 melanoma.
Test [9] concerns LOX IMVI melanoma.
Test [10] relates to SK-MEL-28 melanoma.

Structures are written as SMILES. Compounds without any hit were thinned out: in the full panel of roughly 83,000, 20% have a hit.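 Percent growth is the endpoint: 0 to 100 indicates growth inhibition (40 means 60% inhibition), 0 means no net growth, and negative values indicate cell death.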 Values without a mark were called inactive. Active and inactive are the calls of the source. The calls were made as follows: active = growth percent below 10; inactive = the rest.

Regarding `O=C(N/N=C/c1c(Cl)cccc1Cl)c1ccccc1Nc1cccc(C(F)(F)F)c1`, the growth is 88.5% in test [1]; 103% in [2]; 105% in test [3]; 97% in [4]; 89.9% in test [5]; 89.9% in test [6]. The growth in test [7] is 72.9%; in [8] it was 87.1%; in test [9], 76.3%; in [10] it was 99.5%.
`O=C1OC(C(Cl)(Cl)Cl)OC1C(Cl)(Cl)Cl` (stereo not drawn): the growth was 109% in test [1]; 105% in test [2]; 104% in test [3]; 102% in [4]; 104% in test [5]; 86.8% in [6]. Moreover, the growth in test [7] is 107%; in [8] it was 95.3%; in [9] it was 97%; in [10] it was 107%.
For `O=C1c2c(c(=O)[nH]c3ccccc23)CCN1Cc1ccccc1`, the growth in test [1] was 96.6%; in test [2], 99.3%; in [3], 79.8%; in test [4], 99.6%; in [5], 103%; in test [6], 84.9%. For the same molecule, the growth is 108% in test [7], 97.1% in [8] and 107% in test [10].
Take `CC[C@@H](C(=O)[C@H](C)[C@H](O)[C@@H](C)[C@H]1O[C@H]([C@@H](CC)C(=O)O)CC[C@H]1C)C1O[C@]2(C=C[C@@H](O)[C@]3(CC[C@@](C)([C@H]4CC[C@](O)(CC)[C@H](C)O4)O3)O2)[C@H](C)C[C@@H]1C` (stereo partly drawn): the growth in test [1] was 25.7%; in test [2] it was 26.1%; in [3], -12.7% (active); in [4], -13.3% (active); in [5], 14.2%; in test [6], 27.5%. Besides, the growth in [7] is -99.2% (active); in [8], -92.2% (active); in test [9], 29.3%; in test [10], -93% (active).
On to `COc1cc(-c2nn(-c3ccc(NC(=O)NCCNS(=O)(=O)c4ccc(F)cc4)cc3)cc2-c2ccncc2)ccc1Cl`, for which the growth in [1] is 47.7%; in [2] it was -24.9% (active); in test [3], 13.8%; in [4] it was 31%; in [5], 4.44% (active); in test [6], 8.93% (active). Also, the growth is -63.6% (active) in [7], 25.7% in [8], 1.79% (active) in [9] and 26.4% in [10].
As to `O=C(CN(C1CCCCC1)C1CCCCC1)Nc1ccc(S(=O)(=O)c2ccc(NC(=O)CN(C3CCCCC3)C3CCCCC3)cc2)cc1`, the growth is -33.7% (active) in test [1]; -84.2% (active) in test [2]; 55.8% in [3]; 11.1% in [4]; -75.9% (active) in [5]; -80% (active) in [6]. In addition, the growth in [7] was -76.5% (active); in test [8] it was -20.9% (active); in [9], -81% (active); in [10], 12.2%.
In the case of `O=C(O)c1ccc(-n2cc(CNc3ccc(Cl)cc3)c(-c3ccccc3)n2)cc1`, the growth in test [1] was 70.5%; in test [2], 102%; in test [3], 78.4%; in test [4], 94.8%; in test [5] it was 93.5%; in test [6] it was 97.2%. Also, the growth in [7] is 87.6%; in [8], 67.6%; in test [9] it was 74.3%; in [10] it was 92.8%.
As for `IC(I)I`, the growth in test [1] was 101%; in [2], 115%; in test [3], 90.8%; in test [4], 106%; in [5], 102%; in test [6], 109%. The growth in [7] is 104%; in test [8], 88.9%; in [10], 109%.
As for `CN(C)CCOc1cccc(NC2=C(Cl)C(=O)C(Nc3cccc(OCCN(C)C)c3)=C(Cl)C2=O)c1`, the growth in [1] is -78.6% (active); in test [2], -80% (active); in test [3], 84%; in test [4], 6.1% (active); in test [5] it was -93.2% (active); in test [6], 5.48% (active). The growth in [7] is -95.2% (active); in [8], -82.2% (active); in test [9], -81.5% (active); in test [10], -63.9% (active).
On to `Clc1ccc(C2=NN=C3C(Cc4ccccc4)=Nc4ccccc4N3C2)cc1`, for which the growth in test [1] is 68.6%; in test [2], 84.6%; in test [3], 98.5%; in test [4], 93.3%; in test [5], 62.1%; in [6], 65.1%. The growth is 80.3% in test [7], 79.6% in [8], 65.2% in [9] and 83.4% in test [10].
On to `COc1ccccc1N1CCCSC1=Nc1ccccc1`, for which the growth in test [1] is 115%; in test [2] it was 150%; in test [3] it was 232%; in test [4], 92.9%; in test [5], 105%; in test [6], 92.9%. Also, the growth is 96.6% in test [7], 99.9% in [8], 92.5% in test [9] and 95.9% in test [10].
Consider `COc1ccc(-c2cc(-c3ccc(Cl)cc3)nc(SCCCCCCC(=O)NO)n2)cc1OC`, for which the growth in test [1] was 30.5%; in test [2], 46.7%; in test [3], 34%; in test [4] it was 60.6%; in [5] it was 59.8%; in test [6], 58.6%. Also, the growth is 1.04% (active) in test [7], 28.1% in test [8], 0.604% (active) in test [9] and 72.9% in test [10].
Take `c1ccc(/C(=N\Nc2ccc3ccccc3n2)c2ccccn2)cc1`: the growth was 25.7% in test [1]; 26.2% in [2]; -9.74% (active) in [3]; 26.1% in test [4]; 7.94% (active) in test [5]; 19.4% in [6]. For the same molecule, the growth in test [7] is -51.3% (active); in [8], -49.5% (active); in test [9] it was -13.5% (active); in [10] it was 20.5%.
On to `CC(=O)Nc1ccc(S(=O)(=O)N/N=C(\C)c2ccc(C)cc2C)cc1`, for which the growth was 100% in test [1]; 105% in test [2]; 77.4% in [3]; 101% in [4]; 104% in test [5]; 99.9% in [6]. Also, the growth is 113% in test [7], 107% in test [8], 106% in test [9] and 108% in test [10].
